# Hits are enriched below; roughly 2.4% of the tested compounds scored in any of these assays.
# Cruzain inh noDet: blocks cruzain activity in detergent-free assay. P25779. purified cruzain, Z-FR-AMC fluorescence, no detergent. Potency, µM, for inactives: max response, negative = inhibition, most hits filed as inhibitors. 200,000 compounds, 2.3% hits;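 note: plate controls were enzyme without inhibitor for no effect and buffer without enzyme for full effect; nearly all actives have a fitted effect of over 40% in size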
# Target sequence (P25779 123-467 limits assumed): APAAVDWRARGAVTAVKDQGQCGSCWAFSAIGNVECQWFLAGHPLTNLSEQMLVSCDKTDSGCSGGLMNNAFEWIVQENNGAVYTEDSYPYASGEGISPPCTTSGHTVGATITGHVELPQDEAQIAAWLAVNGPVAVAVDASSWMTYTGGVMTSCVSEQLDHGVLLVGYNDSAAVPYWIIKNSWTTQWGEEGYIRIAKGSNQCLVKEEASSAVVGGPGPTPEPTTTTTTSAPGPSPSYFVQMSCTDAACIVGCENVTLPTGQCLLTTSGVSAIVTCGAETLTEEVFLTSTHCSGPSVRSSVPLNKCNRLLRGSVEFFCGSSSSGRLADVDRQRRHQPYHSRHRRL
#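 Detergent-free condition (0.00005% Triton X-100) in acetate buffer pH 5.5 with DTT. 1.5 nM enzyme and compound were pre-mixed 15 min, then 2 uM Z-FR-AMC substrate added; reaction progress from fluorescence change between first and third reads (60 s).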
# Cruzain Triton: blocks cruzain activity in presence of Triton detergent. purified cruzain, Z-FR-AMC fluorescence, 0.01% Triton. Potency, µM, inactives show max response, negative = inhibition, hits mostly inhibitors. 200,000 compounds, 0.43% hits. AID 1478;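 note: plate controls were neutral wells for no effect and buffer without enzyme for full effect; nearly all actives have a fitted effect of over 40% in size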
#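 Cysteine protease activity tested under reducing, mildly acidic conditions (100 mM sodium acetate pH 5.5, 5 mM DTT) plus 0.01% Triton X-100. Cruzain 1.5 nM; substrate Z-FR-AMC 2 uM; 15 min compound preincubation at room temperature.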
# Starred values were filed as active, the others as inactive; ? = inconclusive. Calls come from the whole dose curve; as a rule, active = well fitted curve in the direction sought with a large enough effect; inconclusive = small, poorly fitted or top-dose-only effect, or another doubt; inactive = no such curve, though single readings can be large; an effect the other way counts as inactive or inconclusive. Potency is the fitted concentration of half-maximal effect.
SMILES,Cruzain inh noDet,Cruzain Triton
Nc1nc(SCC(=O)Nc2ccc3c(c2)CCC3)n[nH]1,-17%,-2%
COc1ccccc1Nc1nc(-c2ccccc2)c(CC(=O)O)s1,25µM*,-13%
Nc1nnc(-c2ccc(F)cc2)s1,16%,-3%
CCC(C)C(=O)Nc1nc(C)c(-c2csc(Nc3cc(OC)ccc3OC)n2)s1 (stereo not given),-20%,-6%
Cc1cc(C)nc(SCc2nnc(SCC(=O)Nc3nc(-c4ccccc4)cs3)n2-c2ccccc2)n1,?,5%
COc1cc(OC)c(NC(=O)Cn2cnc3sc(C)c(S(=O)(=O)N4CCN(C)CC4)c3c2=O)cc1Cl,-4%,-1%
COc1c(F)c(F)c(C(=O)Nc2ccc3oc(-c4ccncc4)nc3c2)c(F)c1F,?,1%
COc1cccc(C(=O)Nc2nc(-c3ccc(S(=O)(=O)N4CCOCC4)cc3)cs2)c1,?,0%
Cc1ccc(C)c(N2CCN(C(=O)CN3CCSc4ccc(S(=O)(=O)N(C)C)cc43)CC2)c1,-13%,-5%
Brc1ccc(-c2nn3c(Cc4ccccc4)nnc3s2)o1,2%,0%
COc1ccc(N2C(=O)CSC23C(=O)N(Cc2ccccc2F)c2ccccc23)cc1Cl (stereo not given),?,-8%
COc1ccc([C@H]2[C@H](C(=O)C(C)(C)C)N3N=Cc4ccccc4C3C23C(=O)OC(C)(C)OC3=O)cc1 (stereo not given in full),0%,-2%
CC(C)(C)n1ncc2c(=O)n(CC(=O)NCCc3ccccc3)cnc21,1%,0%
COc1ccc(C(C)=O)cc1CSc1nc2ccccc2c(=O)n1-c1ccccc1,-20%,-10%
COc1ccc(Oc2ncc3ncc(=O)n(C4CC4)c3n2)cc1,-11%,2%
C/C(N=NC(=[SH+])SCc1ccccc1)=C1\C=CC=CN1.[Cl][Cu],-8%,5%
C=CCC(O)(C#Cc1ccccc1)c1ccccc1 (stereo not given),14%,1%
Cc1cccc(NC(=O)Cn2c(=O)oc3cc(S(=O)(=O)NCc4ccccc4)ccc32)c1,5%,-5%
O=[N+]([O-])c1cc(-c2nc(-c3ccccc3)no2)ccc1NC1CCCCC1,-7%,-4%
Cc1cc(NC(=O)COC(=O)C(Cc2ccccc2)NC(=O)c2ccco2)no1 (stereo not given),25µM*,28µM*
CCn1cc(/C=C(\NC(=O)c2cc(OC)c(OC)c(OC)c2)C(=O)NCCCn2ccnc2)c2ccccc21,1%,-9%
Cc1ccc(NC(=O)COC(=O)CNC(=O)c2ccc(Br)cc2)c(C)c1,16µM*,14µM*
COc1cccc(NC(=O)Nc2nnc(-c3ccccc3SCc3ccccc3)s2)c1,3.2µM*,5%
O=C(CCCOc1ccc(Cl)cc1Cl)NNC(=O)c1ccc(NC(=O)c2ccccc2)cc1,4µM*,-4%
CCOc1ccc(OCC(=O)NCCc2nc3ccccc3[nH]2)cc1,0.79µM*,5µM*
SMILES,Cruzain inh noDet,Cruzain Triton
Cc1ccccc1OCCn1c(-c2ccc(Cl)cc2)nc2ccccc2c1=O,1%,-1%
Cc1ccc([N+](=O)[O-])cc1NC(=O)c1ccc(-c2ccccc2)cc1,13µM*,3%
Cc1cc(O)ccc1Nc1nc2ccccc2nc1Nc1ccc(O)cc1C,10µM*,-18%
COC(=O)c1c(NC(=O)CCCOc2ccc(C(C)(C)C)cc2)sc2c1C(C(=O)OC)CC2 (stereo not given),?,-15%
COc1ccc(OCCSCc2nnc(NC(=O)Nc3ccc(Cl)cc3)s2)cc1,13µM*,-2%
CC(C)Oc1cccc(-n2c(CCc3c[nH]c4ccc(Br)cc34)nc3ccccc3c2=O)c1,32µM*,5%
Cc1ccn2cc(CCNS(=O)(=O)c3ccc4c(c3)OCCO4)nc2c1,-1%,3%
COc1ccc2nc(-n3c(C)ccc3C)sc2c1,-19%,3%
COc1ccc(N=Cc2c(O)n(-c3cccc(C)n3)c(=O)c3ccccc23)cc1,?,-9%
Cc1ccccc1CSc1nnc2[nH]c(=O)cc(-c3ccccc3)n12,-4%,1%
CCc1ccc(NCc2cc3cc4c(cc3n(CC(=O)Nc3cccc(OC)c3)c2=O)OCO4)cc1,25µM*,-5%
O=c1c(Cl)c(N2CCN(c3ccc(F)cc3)CC2)cnn1-c1nc2ccccc2s1,?,3%
CCOC(=O)c1cc(-c2ccccc2)sc1NC(=O)C(C)N1C(=O)c2ccccc2C1=O (stereo not given),25µM*,-5%
O=C(Nc1nnc(SCC(=O)N2CCOCC2)s1)c1ccccc1Cl,-9%,-5%
COC(=O)c1cc2sc(Cl)cc2n1CC(=O)Nc1cc(C)cc(C)c1,-12%,-4%
COC(=O)c1ccc(Cn2c(SCc3ccccc3)nc3ccncc32)cc1,7%,-8%
CCC(C(=O)NCc1ccccc1)n1ncn2c(cc3occc32)c1=O (stereo not given),7%,-3%
CC(C)=CCOc1ccc(/C=C/C(=O)c2ccc(OCC=C(C)C)cc2OCC(=O)O)cc1,?,20µM*

# Screening results: PubChem, National Center for Advancing Translational Sciences (NCATS)
